CYP2C19 activ: human CYP2C19 activators, primary screen, biochemical, luminescence. recombinant CYP2C19, luciferin-H EGE luminescence; hits give high values; 0 = fully inhibited enzyme, 1 = untreated enzyme. 96,000 tested, under 10 active. activation factor at 5 µM. AID 1025, 2008. Cytochrome P450 2C19 (Homo sapiens), P33261;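 active means activation factor of at least 2 at 5 µM in the primary screen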;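 further: 0 = wells with 2.5 mM tranylcypromine and 1 = vehicle-only wells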
CYP2C19 inhib: blockers of cytochrome P450 2C19 activity – biochemical, luminescence, ADME assay, primary screen | hit rate 21% among 96,000 | inhibition, % at 5 µM | CYP2C19 Supersomes, luciferin-H EGE luminescence, 30 min;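 active means CYP2C19 inhibition above a set limit at 5 µM in the primary screen, cut at about 50% in these data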;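 further: plate controls were negative control wells for no effect and 2.5 mM tranylcypromine positive control for full effect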
PLAP act: PLAP enzyme activators, biochemical, luminescence, HTS. Alkaline phosphatase, placental type (Homo sapiens), P05187. purified PLAP enzyme, luminescent substrate read-out; hits give high values. activation fold at 20 µM. hit rate 1.2% among 96,000. AID 696, 2007; in the data active means activation fold above about 2
CYP2C9 activ: human CYP2C9 activators, primary screen, biochemical, luminescence; hit rate 1.4% among 96,000; recombinant CYP2C9, luciferin-H conversion; hits give high values; factor 1 = untreated enzyme, 0 = blocked; AID 1024, 2008; Cytochrome P450 2C9 (Homo sapiens), P11712; activation factor at 5 µM;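 active means activation factor of 2 or more for CYP2C9 at a 5 µM dose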;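 further: 0 = sulfaphenazole-blocked wells and 1 = vehicle-only wells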
CYP2C9 inh: blockers of cytochrome P450 2C9 activity – biochemical, luminescence, ADME assay, primary screen; P11712; CYP2C9 Supersomes, luciferin-H conversion; inhibition, % at 5 µM; hit rate 20% among 96,000;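 active means blocking of liver enzyme CYP2C9 beyond about 50% at 5 µM, limit read from the data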
An asterisk follows results filed as active. Only some compounds are listed: those with a hit (about 31% of all), similar ones and a draw of the others.

SMILES	CYP2C19 activ	CYP2C19 inhib	PLAP act	CYP2C9 activ	CYP2C9 inh
CCOc1cc(NS(=O)(=O)c2ccccc2)c(OCC)cc1NC(=O)c1ccco1	1	3.2	1.1	0.7	25.4
CC(C)Cn1c2c(c(O)c(C(=O)Nc3ncccc3O)c1=O)CCCC2	0.8	22.1	1.1	0.7	31.2
Cc1sc2nc(C)n(/N=C/c3ccccc3O)c(=O)c2c1C	0.1	86.3*	0.9	1.1	-10.5
Cc1ccc(NC(=O)O/N=C2\CCCCC2c2ccc([N+](=O)[O-])cc2[N+](=O)[O-])cc1 (stereo unspecified)	0.6	40.7	1	0.2	82.1*
O=S(=O)(c1ccc(S(=O)(=O)N(Cc2ccc(F)cc2)C2CCCC2)cc1)N1CCCC1	0.3	67.9*	1.3	0.2	77.4*
COc1ccc(NC(=O)CCSc2nnc(C)s2)cc1	1.1	-11.9	1.2	1.3	-26.9
CCc1cc2cc3c(cc2nc1SCC(=O)N1CCN(C(=O)c2ccco2)CC1)OCO3	0.8	15.1	0.9	0.5	46.9
CC1(C)Cc2c(sc3c2c(=N)n(Cc2ccco2)c(=O)n3CC(=O)Nc2ccc(Cl)cc2)CO1	0.8	21.0	1.7	0.7	25.9
C=CCN1CC(c2nc3ccccc3n2CCOc2ccccc2)CC1=O (stereo unspecified)	0.4	59.8*	1.8	0.3	72.7*
O=Cc1ccccc1Oc1ccccc1	0.9	11.8	1	0.9	5.5
CC1=CC(C)(C)N2C(=O)C3(C(C#N)=C(N)Oc4cc(O)ccc43)c3c(C)c(C)cc1c32 (stereo unspecified)	0.1	88.9*	1.3	0.1	93.5*
COc1ccc(OCC(=O)NCc2cccnc2)cc1	0.4	58.1*	0.8	0.7	30.5
Cc1cc(C)nc(Sc2ccc(/C=C(\C#N)C(=O)Nc3ccccc3)o2)n1	0.7	31.2	0.9	0.6	42.3
CCCCSc1ccc(NC(=O)c2cccnc2)cc1	0.8	22.8	0.7	0.5	49.3
Clc1ccc(OCc2nnc3n2N=C(c2ccc4c(c2)OCCO4)CS3)c(Cl)c1	0.3	74.5*	0.8	0	97.1*
CCC1=NN(C(=O)C(=O)Nc2ccc(OC)cc2)C(O)(C(F)(F)F)C1 (stereo unspecified)	0.9	13.9	1.2	0.9	12.0
CCOC(=O)c1cnc(-n2nc(C)cc2C)nc1NCc1ccccc1	0.6	36.9	1.2	0.3	68.5*
NCCCCCc1nnc(SC/C=C/c2ccccc2)o1	0.9	11.7	1.2	0.9	12.5
O=C(Nc1ccc2nc(-c3ccccc3)[nH]c2c1)c1ccco1	0.4	60.8*	0.9	0.4	57.7*
CCN1c2ccccc2-c2nc3ccccc3n2C1c1ccncc1 (stereo unspecified)	0	97.7*	1.4	0	99.9*
CSc1nc(C)c(C(=O)Nc2ccccc2)c(C)c1C#N	0.3	73.0*	0.9	0.7	33.2
CC1CC(C)CN(CCCNC(=O)CCNC(=O)Cn2ccc3ccccc3c2=O)C1 (stereo unspecified)	0.9	8.2	1.5	1	-0.9
C/C(N)=C(/C#N)C(=O)COC(=O)CC12CC3CC(CC(C3)C1)C2	0.2	77.5*	1	0.2	80.9*
Cc1cccc(N2C(=O)CC(N(O)c3ccccc3)C2=O)c1 (stereo unspecified)	0.6	40.9	1.1	1.4	-37.9
CCOC(=O)N1CCN(CC(=O)c2c[nH]c3ccc(F)cc23)CC1	0.5	46.3	1.1	0.5	51.0*
SMILES	CYP2C19 activ	CYP2C19 inhib	PLAP act	CYP2C9 activ	CYP2C9 inh
CCc1noc(C)c1C(=O)Nc1sc(C(=O)N(C)C)c(C)c1C(=O)OC	0.5	46.3	1.4	0.4	59.6*
Cc1nn(CC(=O)NCc2cccnc2)c(=O)c2ccccc12	0.8	16.6	1.2	1	-4.3
COC(=O)c1ccc(Oc2coc3cc(OCc4cnn(-c5ccccc5)c4)ccc3c2=O)cc1	0.9	10.6	1	0.9	9.9
Cc1ccc2[nH]c(=O)c(C(c3nnnn3C3CCCC3)N(Cc3cccnc3)Cc3ccco3)cc2c1 (stereo unspecified)	0.8	20.9	1	0.5	45.3
Cc1ccc(NC(=O)c2c(C(F)(F)F)nn(C)c2SCc2ccc(Cl)cc2)cc1C	0.4	64.8*	1.1	0	99.5*
CC1CN(S(=O)(=O)c2ccc(Cl)c(C(F)(F)F)c2)CC(C)O1 (stereo unspecified)	0.8	22.4	1.1	2.3*	-129.7
COC(=O)c1ccc(NC(=O)c2cc3sccc3n2C)cc1	0.8	20.4	1	1	-1.0
CC1(c2ccc(Cl)c(Cl)c2)NC(=S)N2C1NC(=S)N2c1ccccc1 (stereo unspecified)	0.2	78.3*	1.3	0.6	36.9

Screening data (PubChem BioAssay)
